According to ChEMBL document CHEMBL5308504, “Tm Shift (DSF) assay results for EUbOPEN Chemogenomics Library” (2023):
“And” between values parts separate entries of the source, which are not always exact repeats. Identical values can stand only once.

Experiments:
[1] = biological target: Bromodomain-containing protein 4 (Homo sapiens) (UniProt O60885); conditions: Compound concentration 20.0 uM, Protein concentration 2.0 uM, Result type QC Liability
[2] = biological target: T1, Transcription intermediary factor 1-alpha (Homo sapiens) (UniProt O15164); conditions: Compound concentration 20.0 uM, Protein concentration 2.0 uM, Result type QC Liability
T1 sequence (whole entry): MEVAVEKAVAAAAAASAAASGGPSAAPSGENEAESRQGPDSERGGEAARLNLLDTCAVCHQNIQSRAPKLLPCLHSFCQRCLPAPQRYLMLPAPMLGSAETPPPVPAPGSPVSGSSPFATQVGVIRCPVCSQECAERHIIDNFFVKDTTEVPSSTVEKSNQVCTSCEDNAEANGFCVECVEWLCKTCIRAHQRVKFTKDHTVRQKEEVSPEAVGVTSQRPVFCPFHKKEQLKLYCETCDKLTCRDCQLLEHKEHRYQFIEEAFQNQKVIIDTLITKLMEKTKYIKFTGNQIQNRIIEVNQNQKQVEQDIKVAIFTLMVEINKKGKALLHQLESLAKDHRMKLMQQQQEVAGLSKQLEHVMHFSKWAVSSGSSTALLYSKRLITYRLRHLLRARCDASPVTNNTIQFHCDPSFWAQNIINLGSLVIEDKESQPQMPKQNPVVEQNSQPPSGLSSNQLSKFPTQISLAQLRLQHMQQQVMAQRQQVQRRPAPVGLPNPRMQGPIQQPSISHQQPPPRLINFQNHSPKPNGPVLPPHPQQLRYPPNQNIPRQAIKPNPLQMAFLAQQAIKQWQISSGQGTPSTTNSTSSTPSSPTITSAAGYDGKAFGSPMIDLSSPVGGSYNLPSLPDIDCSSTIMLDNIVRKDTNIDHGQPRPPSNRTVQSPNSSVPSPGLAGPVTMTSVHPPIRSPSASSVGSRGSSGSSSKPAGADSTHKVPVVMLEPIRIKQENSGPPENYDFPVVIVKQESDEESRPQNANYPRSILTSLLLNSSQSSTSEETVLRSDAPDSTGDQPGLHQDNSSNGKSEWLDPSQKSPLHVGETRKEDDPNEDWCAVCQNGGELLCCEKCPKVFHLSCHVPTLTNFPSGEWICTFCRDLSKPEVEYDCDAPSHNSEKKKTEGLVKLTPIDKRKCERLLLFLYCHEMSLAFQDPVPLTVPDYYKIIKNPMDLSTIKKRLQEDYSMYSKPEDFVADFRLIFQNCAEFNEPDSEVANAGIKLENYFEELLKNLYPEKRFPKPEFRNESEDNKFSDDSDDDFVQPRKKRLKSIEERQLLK

`c1ccc2c(c1)SCc1c-2[nH]c2ccccc12` showed a ΔTm [1] of -15.3 °C and a ΔTm [2] of -7.68 °C.

Compound `C/C=C1\C(=O)CC2C3CCC4=CC(=O)CC[C@]4(C)C3CC[C@]12C` (stereo not given in full) has a ΔTm [1] of -2.62 °C and a ΔTm [2] of -2.32 °C.

Compound `COc1ncc(-c2cc(-c3ncc(CN4C[C@@H](C)O[C@@H](C)C4)o3)c3cn[nH]c3c2)cc1NS(C)(=O)=O` has a ΔTm [1] of 0.37 °C and a ΔTm [2] of -1.87 °C.

`CCCCNc1ncc2c(-c3ccc(CN4CCN(C)CC4)cc3)cn([C@H]3CC[C@H](O)CC3)c2n1` gave a ΔTm [1] of -3.24 °C and a ΔTm [2] of -0.35 °C.

With `CCc1ccccc1C(=O)Nc1n[nH]c2c(C)c(F)c(C3C(C#N)=C(C)N(C)C(C)=C3C#N)cc12` the ΔTm [1] was -3.05 °C and the ΔTm [2] was -0.71 °C.

Work on `Cc1c(CCC(=O)O)cccc1NC(=O)[C@@H](c1ccc(-c2cncc(Cl)c2)c(F)c1)C1CCCC1` yielded a ΔTm [1] of 0.73 °C and a ΔTm [2] of 0.32 °C.

`CNS(=O)(=O)c1ccc(N(C)C)c(Nc2ncnc3cc(OC)c(OC)cc23)c1` gave a ΔTm [1] of -3.63 °C and a ΔTm [2] of -2.8 °C.

Work on `Cc1cc(=O)n(C)c2cc(N3C(=O)CC[C@H](NS(=O)(=O)CC(C)C)[C@H]3c3ccc(Cl)cc3)ccc12` yielded a ΔTm [1] of -3.01 °C and a ΔTm [2] of -3.49 °C.

With `CCCCOc1c(C(=O)c2c(F)cc(C)cc2F)c[nH]c2nncc1-2` the ΔTm [1] was -0.5 °C and the ΔTm [2] was -1.46 °C.

For `CN[C@@H]1CC[C@@H](c2ccc(Cl)c(Cl)c2)c2ccccc21`, the ΔTm [1] was -1.03 °C and the ΔTm [2] was -3.59 °C.

`CN1C(=O)Cc2ccc(-c3ccc(C[C@@H](C#N)NC(=O)[C@H]4N[C@@H]5CC[C@H]4C5)c(F)c3)cc21` showed a ΔTm [1] of 0.1 °C and a ΔTm [2] of 0.42 °C.

In the case of `CC[C@@H]1C(=O)N(C)c2cnc(Nc3ccc(C(=O)NC4CCN(C)CC4)cc3OC)nc2N1C1CCCC1`, the ΔTm [1] is reported as 6.02 °C and the ΔTm [2] is reported as 0.07 °C.

`Cc1cc2c(-c3ccco3)cnc(N[C@@H]3CCN(C)C[C@H]3C(=O)NC3CCCCC3)c2[nH]c1=O` gave a ΔTm [1] of 13.3 °C and a ΔTm [2] of -4.37 °C.

For `CCNC1=N[C@@H]2[C@@H](O)[C@H](O)[C@@H](CO)O[C@@H]2S1`, the ΔTm [1] was -1.49 °C and the ΔTm [2] was -2.58 °C.

Work on `COc1cc(C(N)=O)nc(-c2cccc(C#C[C@]3(O)CCN(C)C3=O)c2)c1` yielded a ΔTm [1] of -0.77 °C and a ΔTm [2] of -0.62 °C.

In the case of `COc1cc(C(=O)NC2CCN(C)CC2)ccc1Nc1ncc2c(n1)N(C1CCCC1)CC(F)(F)C(=O)N2C`, the ΔTm [1] is reported as 7.37 °C and the ΔTm [2] is reported as -2.21 °C.

Work on `CCn1c(-c2nonc2N)nc2ccccc21` yielded a ΔTm [1] of -0.33 °C and a ΔTm [2] of -1.27 °C.

`O=C1Nc2ccc(C(=O)c3ccco3)cc2C1=Cc1cc(Cl)c(O)c(Cl)c1` gave a ΔTm [1] of 0.79 °C and a ΔTm [2] of -3.45 °C.

In the case of `CSc1nc2c(c(=O)n(C)c(=O)n2C)n1C`, the ΔTm [1] is reported as -3.81 °C and the ΔTm [2] is reported as -0.92 °C.

For `CCC(F)(F)c1cc(N2CCC(S(C)(=O)=O)CC2)nc2sc(C(N)=O)c(N)c12`, the ΔTm [1] was -3.68 °C and -1.82 °C and -0.22 °C and the ΔTm [2] was 0.36 °C and -3.9 °C and -0.99 °C.

Work on `CN(C)[C@H]1CCN(c2cc(C(F)(F)F)c(C#N)c(Nc3cccc(CCC(=O)O)c3)n2)C1` yielded a ΔTm [1] of -0.8 °C and a ΔTm [2] of 0.26 °C.

In the case of `COc1ccc(-c2c(-c3ccccc3)oc3ncnc(O[C@H](C)CCCCC(=O)O)c23)cc1`, the ΔTm [1] is reported as -0.98 °C and the ΔTm [2] is reported as -1.53 °C.

Work on `CCn1c(=O)c2c(C)c(C(=O)N3CCC(O)CC3)sc2n(CCC(F)(F)F)c1=O` yielded a ΔTm [1] of -12.7 °C and a ΔTm [2] of 0.23 °C.

In the case of `c1ccc(C(OC2CCN(CCCc3nnn[nH]3)CC2)c2ccccc2)cc1`, the ΔTm [1] is reported as -1 °C and the ΔTm [2] is reported as -0.6 °C.

Compound `C=CC(=O)Nc1ccc(C(=O)Nc2[nH]nc3c2CN(C(=O)N[C@H](CN(C)C)c2ccccc2)C3(C)C)cc1` has a ΔTm [1] of 0.61 °C and a ΔTm [2] of -2.21 °C.

`CCO[C@H](COc1ccc(C(F)(F)F)cc1)CSc1ccc(OCC(=O)O)c(C)c1` gave a ΔTm [1] of -2.72 °C and a ΔTm [2] of -3.26 °C.

In the case of `O=C(O)C[C@H]1CCn2c1c(Sc1ccc(Cl)cc1)c1ccc(F)cc12`, the ΔTm [1] is reported as 0 °C and the ΔTm [2] is reported as -1.67 °C.

With `CN1CCN(c2ccc(Nc3ncc4cc5n(c4n3)C3(CCCCC3)CNC5=O)nc2)CC1` the ΔTm [1] was -0.66 °C and the ΔTm [2] was -0.72 °C.

`CC(C)c1nc2c(c3c1[C@@H](c1ccc(C(F)(F)F)cc1)OC31CCOCC1)[C@@H](O)CC(C)(C)C2` gave a ΔTm [1] of -1.67 °C and a ΔTm [2] of 0.17 °C.

`COc1cc(C(=O)O)ncc1C#Cc1ccccc1NS(=O)(=O)c1cccc2c(N(C)C)ccnc12` gave a ΔTm [1] of 0.26 °C and a ΔTm [2] of -2.33 °C.

In the case of `CC(C)N1CCN(Cc2cnc(-c3cc(-c4cccc5[nH]ccc45)cc4[nH]ncc34)o2)CC1`, the ΔTm [1] is reported as 0 °C and the ΔTm [2] is reported as -2.06 °C.

`CCOC(=O)c1ccc(CN(Cc2ccc(-c3cccc(S(C)(=O)=O)c3)cc2)S(=O)(=O)c2c(C)cc(C)cc2C)o1` gave a ΔTm [1] of -4.78 °C and a ΔTm [2] of 0.5 °C.

`CC(=O)N1CCC(c2ccc(C(=O)NC3=NCCN3)cc2C(F)(F)F)CC1` was tested, and the ΔTm [1] was -0.26 °C and the ΔTm [2] was 0.31 °C.

`C=CC(=O)Nc1cccc(C(=O)Nc2ccc(Nc3cc(-c4c(-c5ccc(F)cc5)nc(SC)n4C)ccn3)cc2)c1` gave a ΔTm [1] of -0.7 °C and a ΔTm [2] of -0.89 °C.

`Cc1ccc(NC(=O)c2ccc3c(c2)OCCO3)cc1NC(=O)c1ccc2nc(OCCN3CCCC3)ccc2c1` was tested, and the ΔTm [1] was -12.8 °C and the ΔTm [2] was -0.86 °C.
